Screens (PubChem)
ST2 inh – inhibitors of human ST2 (IL1RL1) binding to IL-33 | AlphaLISA ST2-Fc/biotin-IL-33 interaction, 1 h | inhibition, % for hits at 17 µM | 78,000 compounds, 2.3% hits; in the data active = inhibition above about 30%
Target sequence (Q01638 whole entry, looked up): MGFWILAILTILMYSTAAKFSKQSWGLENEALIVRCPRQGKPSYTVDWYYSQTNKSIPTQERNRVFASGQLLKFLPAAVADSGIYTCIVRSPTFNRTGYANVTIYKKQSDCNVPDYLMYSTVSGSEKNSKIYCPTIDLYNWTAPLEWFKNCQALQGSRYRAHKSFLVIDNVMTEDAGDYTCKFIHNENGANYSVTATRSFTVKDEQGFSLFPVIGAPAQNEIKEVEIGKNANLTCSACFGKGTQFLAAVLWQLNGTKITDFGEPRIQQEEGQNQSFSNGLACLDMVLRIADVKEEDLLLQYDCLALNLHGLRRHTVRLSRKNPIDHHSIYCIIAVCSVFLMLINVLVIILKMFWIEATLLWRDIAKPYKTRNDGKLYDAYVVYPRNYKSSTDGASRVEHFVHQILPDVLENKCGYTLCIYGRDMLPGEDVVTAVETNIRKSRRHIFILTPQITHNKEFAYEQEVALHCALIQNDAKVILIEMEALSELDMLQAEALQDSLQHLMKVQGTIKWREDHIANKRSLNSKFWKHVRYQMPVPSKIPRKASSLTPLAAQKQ
* = called active by the depositor; i = inactive; ! = a repeat was not active. The sample as a whole holds a higher share of hits than the screen did.

SMILES | ST2 inh
Cc1cc(N(C)C)nc(Nc2ccc(NC(=O)c3ccccc3Cl)cc2)n1 | i
COc1cc(C(=O)Nc2ncccc2C)cc(OC)c1OC | i
COCCOc1ccc(-c2noc([C@@H]3CCCN3)n2)cn1 | i
Cc1ccccc1-n1nc2c(c1NC(=O)C1(c3ccc(Cl)cc3)CCCC1)CS(=O)C2 (stereo not drawn) | i
Cn1c(=O)n(C)c2cc(CNC(=O)Cc3c[nH]c4ccccc34)ccc21 | 30%*
COc1cccc(-c2nc3cc(N=Cc4ccc([N+](=O)[O-])cc4)ccc3o2)c1 | i
CN1CC(n2cnc(-c3ccccc3)c2-c2ccccc2C(=O)O)CCC1=O (stereo not drawn) | i
Cc1cccc(C2=N/C(=C\c3ccc(C)o3)C(=O)O2)c1 | 53%*
CC1CCc2c(sc(NC(=O)c3ccccc3Cl)c2C(=O)NCc2ccco2)C1 (stereo not drawn) | i
COc1ccccc1N1CCN(Cc2ccc(C(=O)O)cc2)CC1 | i
Cc1ccccc1OC1CN(C(=O)c2ccc3[nH]c(=O)[nH]c3c2)C1 | i
Cc1ccc(N2C(=O)CSC2c2ccccc2Cl)cc1 (stereo not drawn) | 32%*
COc1cccc2c1NC(C)(C)C=C2C | 46%*
COc1ccc(/C=C(\C)c2nc(C)c(-c3ccccc3)c(=O)[nH]2)cc1 | i
c1ccc(Cc2nnc([C@H]3CCN(Cc4c[nH]c5ccccc45)C3)o2)cc1 | i
CC1CN(C(=O)c2cccc(F)c2)C(C)CN1C(=O)c1cccc(F)c1 (stereo not drawn) | 85%*
CCN(CC)c1ccc(CNc2ccc3c(c2)ncn3C)cc1 | 50%*!
COc1ccc(CN2CCN(Cc3cc(OC)c(OC)cc3OC)CC2)cc1 | i
COc1cc(/C=C2/C(=O)N(c3ccc(Cl)c(Cl)c3)N=C2C)cc(OC)c1O | 35%*
CCOc1ccc(-c2nc3s/c(=C\c4ccc(C)cc4)c(=O)n3n2)cc1 | i
O=C(Cc1ccc(F)cc1)NC1CC(=O)N(c2ccc(F)cc2)C1 (stereo not drawn) | i
O=[N+]([O-])c1ccc(Nc2c[nH]c3ccccc23)cc1 | 42%*
O=C(Nc1ccc([N+](=O)[O-])cc1)c1cc2ccccc2o1 | i
COc1cc(Br)cc(/C=C/c2ccc3cccc(O)c3n2)c1O | 38%*
CCCCN(CC)CCCNC(=O)c1cc2cc3ccc(OC)cc3nc2o1 | i
SMILES | ST2 inh
Cc1nc(SC/C=C/c2ccccc2)c2c(=O)n(C)c(=O)n(C)c2n1 | i
CC1=C(C(=O)OC2CCCCC2)C(c2ccc(N(C)C)cc2)n2ncnc2N1 (stereo not drawn) | i
CC(=O)N1CCC(N2C[C@H](O)C[C@H]2c2nc(-c3ccc(C(F)(F)F)cc3)no2)CC1 | i
CCc1ccccc1NC(=O)CSc1nnc(-c2ccncc2)n1-c1ccccc1 | i
COc1ccc(-n2c(=O)[nH]cc(C(=O)Nc3ccc(Br)cc3)c2=O)cc1 | i
COc1ccccc1OC1=NS(=O)(=O)c2cc([N+](=O)[O-])ccc21 | i
O=C(CN1C(=O)/C(=C\c2ccc(Cl)cc2)Sc2ccccc21)N1CCOCC1 | i
CC1(c2ccccc2)CC(C)(C)N2C(=O)C(=O)c3cccc1c32 (stereo not drawn) | 33%*
COc1ccc(/C=C2\SC(=O)N(c3cccc(C)c3)C2=O)cc1 | i
CC(C)(C)c1ccc(C(=O)Nc2nnc(-c3ccco3)s2)cc1 | i
COCCCNC(=O)Cc1c(C(=O)O)[nH]c2ccc(Cl)cc12 | i
CN(CCCNC(=O)Cn1nc(-c2ccccc2)ccc1=O)Cc1ccccc1 | i
CCN1/C(=C/C=c2/sc3nc4ccccc4n3c2=O)C=Cc2ccccc21 | 43%*
C[C@H]1[C@@H]2[C@@H](O)C([C@H](C)C(=O)NCc3ccccn3)CC[C@@]2(C)CC[C@@H]1NC(=O)C1CC1 (stereo partly drawn) | i
CC1C(=O)C(C)C(c2ccc(N(C)C)cc2)NC1c1ccc(N(C)C)cc1 (stereo not drawn) | 36%*!
CCN1CCCC1CNC(=O)CN1C(=O)COc2ccc(C)cc21 (stereo not drawn) | i
Cc1c(NC(=O)C(c2ccccc2)c2ccccc2)cccc1[N+](=O)[O-] | 44%*
CC(O)(CC(=O)NCC(=O)O)CC(=O)OC1C(O)CC2(C)C3=C(CCC2C1(C)C)C1(C)CCC(C(CO)CCC(O)C(C)(C)O)C1(C)C(O)C3 (stereo not drawn) | i
CCN1C(=O)C2(C(C#N)=C(N)Oc3n[nH]c(-c4ccccc4)c32)c2ccccc21 (stereo not drawn) | i
CCCCn1ncc(C)c1NC(=O)[C@H]1CCCO1 | i
Cc1[nH]c2c(C(=O)N3CCC4(CC3)C(=O)NCCN4C)cccc2c1C | i
CCOC(=O)C1(Cc2ccccc2Cl)CCN(C(=O)CSc2nnc(CC)o2)CC1 | i
Cc1ccc(CNC(=O)CSc2nc3ccccc3[nH]2)cc1 | i
CCC(C(=O)O)N1C(=O)c2ccccc2C1=O (stereo not drawn) | i
Cc1cc(Cl)ccc1NC(=O)CSc1cccc2cccnc12 | i
SMILES | ST2 inh
O=C1C=C(Nc2ccc(Cl)cc2)C(=O)N1c1ccccc1 | i
Cc1ccc(C(O)CN2C3=NCCCN3c3ccccc32)cc1 (stereo not drawn) | i
CCOC(=O)C1C(=O)C=C(c2cccs2)CC1c1ccccc1OCC (stereo not drawn) | i
CCOC(=O)c1c(C)n(CC)c2ccc(OC(=O)COc3ccc(C)cc3)cc12 | i
O=C(c1cccc(Cn2cccn2)c1)N1CCOC(c2ccc(F)cc2)C1 (stereo not drawn) | i
COc1cc(C=C2C(=O)OC(C)(c3ccccc3)OC2=O)ccc1OCc1cccc(C(=O)O)c1 (stereo not drawn) | i
Cc1ccc(S(=O)(=O)N2CCSC2c2ccc(Cl)cc2)c(C)c1 (stereo not drawn) | i
Cc1ccc(C2=NN(C(=O)CCC(=O)O)C(c3ccc(Cl)cc3)C2)cc1 (stereo not drawn) | i
O=C1C(=O)N(CN2CCCCCC2)c2ccccc21 | 42%*
CCN(CC)CN1C(=O)C(=Nc2cccc(C(F)(F)F)c2)c2ccccc21 | 32%*
Cc1cc2nc(COc3ccc(Cl)cc3NC(=O)c3ccco3)cc(=O)n2o1 | i
COc1ccccc1N(C(F)F)S(=O)(=O)c1ccc(C)cc1 | i
O=[N+]([O-])c1cccc(-c2nc(N3CCOCC3)c3ccccc3n2)c1 | i
Cc1cc(Br)ccc1OCC(=O)Nc1ccccc1CO | i
CCCC(=O)Nc1ccc(Nc2nc(C)cc(N(C)C)n2)cc1 | i
COc1cc(C=O)ccc1OC(=O)N1CCOCC1 | i
C=CCn1c(C)csc1=Nc1ccc(S(=O)(=O)Nc2nc(C)cc(C)n2)cc1 | i
CCNS(=O)(=O)c1cc(Br)cc2c1N(C(=O)CC)CC2 | i
O=C(O)CCCC[C@H]1SC[C@H]2NC(=O)N[C@H]21 | 96%*
COc1cc(C(=O)N2CCOC(CCN(C)C)C2)ccn1 (stereo not drawn) | i
CN1[C@@H](CCC(=O)N2CCN(c3ccccn3)CC2)CNC(=O)[C@@H]2[C@H]1CCN2Cc1ncc[nH]1 | i
O=C(NCc1cccs1)c1ccc2c(c1)N(Cc1ccc(F)cc1)C(=O)CS2=O (stereo not drawn) | i
Cc1ccc(NC(=O)c2ccc(F)cc2)c(C)c1 | i
COCCN(CCOC)C(=O)[C@@H](C)C1CC[C@@]2(C)CC[C@H](NC(=O)c3ccncc3)[C@@H](C)[C@@H]2[C@H]1O (stereo partly drawn) | i
COc1ccccc1C=C1C(=O)OC(C)(c2ccccc2)OC1=O (stereo not drawn) | i
CCCOC(=O)C1=C(C)NC2=C(C(=O)C(C(=O)OC)C(C)C2)C1c1ccc(OCCC)cc1 (stereo not drawn) | i
COCCn1c(CNC(=O)c2ccc(OC)c(OC)c2)nc2cccnc21 | i
Cc1ccc(NC(=O)c2ccccc2Cl)c([N+](=O)[O-])c1 | i
Cc1cccc(/C=C2\N=C(c3ccccc3[N+](=O)[O-])OC2=O)c1 | i
